Compound activity: PubChem, several laboratories
tim23-1 inh: inhibits growth of tim23-1 mutant yeast; S. cerevisiae tim23-1 growth, BacTiter-Glo luminescence, 24 h; inhibition, % at 20 µM; 330,000 compounds, 1.3% hits;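 active = growth inhibition of the mutant yeast at or above 50%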;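 also: temperature-sensitive mutant grown at 25 °C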
PfHsp90 set2: inhibits growth of yeast expressing Plasmodium falciparum Hsp90 | S. cerevisiae expressing PfHsp90, BacTiter-Glo ATP, 48 h; yeast lacking PDR1 and PDR3 efflux regulators | inhibition, % at 9.4 µM | 310,000 compounds, 0.32% hits | AID 504621;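 active = every replicate shows inhibition above about 80%, whatever the replicate mean, limit read from the data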
NLRP3 yeast inh: inhibitors of NALP3 inflammasome in yeast; Yeast reconstituted NLRP3/ASC/caspase-1, beta-gal luminescence, 24 h; inhibition, % at 10 µM; 330,000 compounds, 0.39% hits; AID 2825;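 active = inhibition of 50% or more; inactive = inhibition below 50%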
tim10-1 inh: tim10-1 yeast growth inhibition; AID 463190; 330,000 compounds, 2.2% hits; S. cerevisiae tim10-1 ts strain growth, BacTiter-Glo, 24 h; inhibition, % at 20 µM;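 active = inhibition of at least 40%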;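 also: mutant grown at 25 °C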
NALP1 yeast inh: blocks the NALP1 inflammasome reconstituted in yeast. S. cerevisiae NALP1/ASC/caspase-1 growth, X-gal OD620, 72 h. inhibition, % at 10 µM. 280,000 compounds, 0.61% hits. AID 2071; in the data active = inhibition mostly above about 24%, no sharp cut-off; inactive = mostly below about 32%
TIM10 inh: TIM10 yeast growth inhibition; S. cerevisiae TIM10 strain growth, BacTiter-Glo luminescence, 24 h; inhibition, % at 10 µM; 330,000 compounds, 1.4% hits; AID 463195;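 active = inhibition of 40% or more at the single tested concentration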;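 also: wild-type TIM10 isogenic control strain grown at permissive 25 °C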
tim10-1 conf: confirmation of tim10-1 mutant yeast growth inhibitors | shares compounds with tim10-1 inh | S. cerevisiae tim10-1 ts strain growth, BacTiter-Glo, 24 h | inhibition, % at 20 µM | 7,400 compounds, 56% hits | AID 463213;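 active = inhibition of yeast growth at or above a set limit in either of two repeat tests at 20 µM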;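 also: tim10-1 mutant grown at permissive 25 °C to find synthetic lethal compounds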
Large screens that a line does not name were inactive (follow-up assays come after a bar, where shown). Shown are actives, neighbours in structure and some others; about 4.1% of the full set was active somewhere.

CC1CCN(C(=S)c2cn(Cc3cccc(F)c3)c3ccccc23)CC1	tim10-1 inh 41 | tim10-1 conf inactive
CCCN1C(=O)/C(=N\OCC(=O)Nc2ccc(C(C)C)cc2)c2ccccc21	tim10-1 inh 48 | tim10-1 conf 38
CC(=O)Nc1cccc(C(=O)OCC(=O)N2CCN(C(=O)COC(=O)c3cccc(NC(C)=O)c3)CC2)c1	none (no result: tim23-1 inh, NLRP3 yeast inh, tim10-1 inh, NALP1 yeast inh, TIM10 inh)
c1ccc(Oc2ccc(-c3ccn[nH]3)cc2)cc1	none
O=C(CN(C(=O)c1csnn1)c1ccc(F)cc1)NCCc1ccccc1	none
COc1ccc(Cl)cc1NC(=O)C1CCCN(c2ncnc3c2nc2n3CCCCC2)C1 (centres undefined)	tim10-1 inh 56 | tim10-1 conf inactive
CN1CCN(Cc2c(O)ccc3cc(Br)ccc23)CC1	none (no result: PfHsp90 set2)
Cc1ccc(-n2[nH]c(C)c(/C=N/Nc3ccc([N+](=O)[O-])cc3[N+](=O)[O-])c2=O)cc1	tim10-1 inh 49 | tim10-1 conf 35
CCc1cccc(C)c1NC(=O)c1cc(-c2ccncc2)nc2ccccc12	tim10-1 inh 42 (no result: NALP1 yeast inh) | tim10-1 conf inactive
O=C(NCCCNC(=O)c1cc(Cl)ccc1Cl)c1ccccn1	none
COc1ccc(OC)c(Nc2nc(NCCC(C)C)nc(N)c2[N+](=O)[O-])c1	none
CCCC(=O)Nc1cc(C)c(NC(=O)C23CC4CC(CC(C4)C2)C3)cn1	tim10-1 inh 42 | tim10-1 conf 32
CCC1Cc2c(nc(N)c3c(N)nc(N4CCCCC4)c(C#N)c23)O1 (centres undefined)	none
CCOC(=O)c1ccc2[nH]c3c(c2c1)CCCC3	tim10-1 inh 42.3 | tim10-1 conf 34.2
CC(=O)N1CCN(c2cc(N3CCc4ccccc4C3)c(F)cc2[N+](=O)[O-])CC1	tim10-1 inh 52 (no result: PfHsp90 set2) | tim10-1 conf 32
Cc1cc(NS(=O)(=O)c2ccc(NC(=O)COc3ccc(Cl)c(C)c3)cc2)no1	none
Cc1ccc(C(=O)O/N=C(\N)c2cccc([N+](=O)[O-])c2)cc1	tim10-1 inh 52 | tim10-1 conf 72
CN1C(=S)SC(C)(C)C1(C)NO (centres undefined)	tim10-1 inh 71 | tim10-1 conf inactive
O=C(CSc1nnc(CCc2ccccc2)n1-c1ccc(Cl)cc1)NCc1ccccc1	tim10-1 inh 43 | tim10-1 conf inactive
Cc1ccc(C)c(NC(=O)CN(C)C(=O)c2ccc(S(=O)(=O)N3CCCCCC3)cc2)c1	none (no result: NALP1 yeast inh)
Cc1nc(Oc2ccccc2)c2oc3ccccc3c2n1	tim10-1 inh 42 | tim10-1 conf inactive
Cc1cc2c(cc1S(=O)(=O)CCC(=O)N(C)Cc1ccccc1)OCC(=O)N2	none
COc1ccc(NC(=O)c2cccc(OS(=O)(=O)N(C)C)c2)cc1	none
O=C(C1CC1)N1CCc2cc(S(=O)(=O)NCC3COc4ccccc4O3)ccc21 (centres undefined)	tim10-1 inh 46 | tim10-1 conf inactive
CCCSc1nc2c(cnn2-c2ccc(C)cc2)c(=O)[nH]1	none
COc1ccccc1N(CC(=O)NCCSCc1ccc(Cl)cc1)S(C)(=O)=O	none
O=C(CN1CCC(n2nnc3cc(C(F)(F)F)ccc32)CC1)N1CCc2ccccc21	tim10-1 inh 46 | tim10-1 conf 36
COc1cccc2sc(N3CCN(C(=O)c4ccc([N+](=O)[O-])o4)CC3)nc12	tim10-1 inh 51 (no result: NALP1 yeast inh) | tim10-1 conf inactive
O=C(NCCCSc1ccccc1)c1cc(Cl)ccc1O	tim10-1 inh 47 | tim10-1 conf inactive
Cc1ccc(C(=O)ONc2ccc(N=NC(=O)c3ccccc3O)cc2)cc1	tim10-1 inh 43.4, NALP1 yeast inh 42.5 | tim10-1 conf inactive
Cc1nc(NCc2ccccn2)c2c3c(sc2n1)CCCC3	tim10-1 inh 41 | tim10-1 conf 41
Cc1cccc(NC(=O)C2C3CCCCC32)c1 (centres undefined)	none
O=C(/C=C/c1cccs1)NNC(=O)c1ccccc1	none (no result: NALP1 yeast inh)
COc1ccc(CCN2CC(C(=O)Nc3ccccc3F)CC2=O)cc1OC (centres undefined)	none (no result: NALP1 yeast inh)
Cc1cc(C)cc(NCc2ccncc2)c1	none
CCOC(=O)c1ccc(S(=O)(=O)NCCNCc2ccccc2)cc1	none (no result: PfHsp90 set2, NALP1 yeast inh)
CC(=O)c1ccc2c(c1)c(C#N)c1ccccc1[n+]2[O-]	tim10-1 inh 68.4 | tim10-1 conf 50.8
Cc1ccccc1NS(=O)(=O)c1cc(C(=O)NCCC2=CCCCC2)ccc1C	tim10-1 inh 40 | tim10-1 conf inactive
Cc1ccnc(NC(=O)C2CCCN(c3ncnc4c3nc3n4CCCCC3)C2)c1 (centres undefined)	tim10-1 inh 45 | tim10-1 conf inactive
Cc1cccc(C)c1OCC(O)Cn1c2ccccc2c2ccccc21 (centres undefined)	tim10-1 inh 45 (no result: PfHsp90 set2) | tim10-1 conf inactive
CCOc1cccc(/C=N/NC(=O)c2ccc3c(c2)OCCO3)c1O	tim10-1 inh 48.4 | tim10-1 conf inactive
C=C(C)c1cc2c(ccc3ccc(=O)oc32)o1	none (no result: NALP1 yeast inh)
COc1cccc(NC(=O)CCc2c(C)nc3nc(CNC(=O)c4cccc(F)c4)nn3c2C)c1	none
C=CCn1c(CCn2c3ccccc3c3ccccc32)n[nH]c1=S	tim10-1 inh 43 | tim10-1 conf 36
N#C/C(=C\c1ccc(N2CCOCC2)o1)c1ccccc1	none
Cc1ccc(SCCNC(=S)Nc2ccc(C)cc2C)cc1	tim10-1 inh 44 | tim10-1 conf inactive
Cc1cccc2c1nc(-c1ccccc1)n1cnnc21	tim10-1 inh 40 (no result: PfHsp90 set2) | tim10-1 conf inactive
CCOC(=O)CSc1nc2ccc(N)cc2s1	none
Cc1ccc(NC(=O)CCCN2C(=O)NC(C)(C)C2=O)cc1	none (no result: NALP1 yeast inh)
Cc1cc(C)c2nc(NC(=O)c3cc(C)on3)sc2c1	none
Cc1c(C(=O)NC2CC2)oc2ccc(S(=O)(=O)N3CCCCCC3)cc12	tim10-1 inh 49 (no result: PfHsp90 set2) | tim10-1 conf 38
CCN(CC)C(=O)Oc1ccc(Cl)c2cccnc12	none
O=C(NCC1COc2ccccc2O1)c1cccc(S(=O)(=O)NCc2ccccc2)c1 (centres undefined)	none (no result: NALP1 yeast inh)
O=C(N/N=C/c1coc2ccccc2c1=O)c1ccccc1	none
FC(F)Oc1ccc(/C=N/c2c(-c3ccc(OC(F)F)cc3)nc3n2CCS3)cc1	tim10-1 inh 47 | tim10-1 conf inactive
